{"source": "PubChem BioAssay (NCI)", "note": "This is part of a sample that, as a whole, favours compounds with a hit. Of some 83,000 tested, about 20% had one in any assay.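 The test compound was applied at a single concentration to cells in 96-well plates for 48 hours, and percent growth was recorded.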 The source made the active and inactive calls. The calls were made as follows: active = growth percent below 10; inactive = the rest.", "data": [{"test_system": "RPMI-8226 leukemia", "assay": "NCI-60 one-dose screen, 48 h (100 = growth as untreated, 0 = no growth, -100 = all killed)", "settings": "10 µM", "values": [{"smiles": "Cc1ccc(F)cc1N/C=c1\\s/c(=C(\\C#N)C(=O)Nc2ccccc2)n(-c2ccccc2)c1=O", "growth": "84.9% (inactive)"}, {"smiles": "COc1ccc([C@H]2C(C(=O)c3ccc(Cl)cc3)C3(N[C@@H]2c2ccccc2)C(=O)Nc2ccc(Cl)cc23)cc1", "note": "(stereo not given in full)", "growth": "-11% (active)"}, {"smiles": "O=C1Nc2cc(-c3ccc(NC(=O)c4cccc([N+](=O)[O-])c4)cc3)ccc2/C1=C/c1ccc[nH]1", "growth": "82.9% (inactive)"}, {"smiles": "CCCn1c(=O)c2[nH]c(-c3ccc(OCc4nc5ccc(F)cc5[nH]4)cc3)nc2n(CCC)c1=O", "growth": "16.7% (inactive)"}, {"smiles": "CCCS(=O)(=O)c1oc(-c2ccc(F)cc2)nc1S(=O)(=O)c1ccc(F)cc1", "growth": "-46.6% (active)"}, {"smiles": "O=C(CSc1nnc(-c2c[nH]c3ccccc23)n1-c1ccccc1)Nc1ccc(C(=O)/C=C/c2ccc(Br)cc2)cc1", "growth": "7.63% (active)"}, {"smiles": "CCOC(=O)C1=C(N)N(c2ccc(Cl)cc2)C2=C(C(=O)CC(C)(C)C2)C1c1ccc(N2CCOCC2)cc1", "note": "(stereo not given)", "growth": "99.9% (inactive)"}, {"smiles": "COc1ccc2[nH]cc(/C=N/Nc3ccc(Br)cn3)c2c1", "growth": "-11.4% (active)"}, {"smiles": "COc1ccc2[nH]c(O)c(N=NC(=O)COc3ccc(NC(=O)Nc4ccc(Cl)c(Cl)c4)cc3)c2c1", "growth": "11.1% (inactive)"}, {"smiles": "C=C1CC[C@H](C(=C)C)[C@H]2C=C(C)C(=O)C3=C(C(=O)[C@@](C)(O)C3)[C@H]12", "growth": "-22.5% (active)"}, {"smiles": "O=S(=O)(Nc1ncccn1)c1ccc(-n2c(-c3ccccc3)nc(-c3ccccc3)c2-c2ccccc2)cc1", "growth": "71.1% (inactive)"}, {"smiles": "COc1cccc(/C=C2\\N=C(C)N(CCc3ccc(S(N)(=O)=O)cc3)C2=O)c1", "growth": "97.2% (inactive)"}, {"smiles": "O=C(O)CCCCCCCCCCN1C(=O)/C(=C/c2cnc(-c3ccccc3)s2)SC1=S", "growth": "86.5% (inactive)"}, {"smiles": "COc1ccc(-c2ccc(/C=N/NC(=O)c3[nH]c4ccc(Br)cc4c3-c3ccccc3)s2)cc1", "growth": "57.7% (inactive)"}, {"smiles": "O=C1N/C(=N\\c2nccs2)S/C1=C\\c1cccs1", "growth": "19.5% (inactive)"}, {"smiles": "O=C(CNc1nc(-c2ccccc2)cs1)Nc1ccccc1", "growth": "8.69% (active)"}, {"smiles": "COc1cc2c3c(n(CCCNC(C)C)c(=O)c2cc1OC)-c1nc2c(cc1C3=O)OCO2", "growth": "-26.2% (active)"}, {"smiles": "N#Cc1ccc(-c2nn(-c3ccc(C(=O)O)cc3)cc2CNc2ccc(Cl)cc2)cc1", "growth": "66.4% (inactive)"}, {"smiles": "COc1ccc2nc(Cl)c(-c3cc(-c4ccccc4)nc(=S)[nH]3)cc2c1", "growth": "71.7% (inactive)"}, {"smiles": "Cc1ccc(NC(=O)c2ccc(-n3c(=O)[nH]c4ccccc4c3=O)cc2)cc1", "growth": "133% (inactive)"}, {"smiles": "Nc1nc(Nc2ccc(Cl)cc2)n(Cc2cccc(Br)c2)n1", "growth": "2.44% (active)"}, {"smiles": "O=C(CN1CCN(c2ncnc3c2cnn3-c2ccccc2)CC1)Nc1nncs1", "growth": "-16.6% (active)"}, {"smiles": "O=c1c2ccccc2nc(COc2ccccc2)n1/N=C/c1ccc(N2CCOCC2)cc1", "growth": "88.8% (inactive)"}, {"smiles": "O=c1nc(-c2ccccc2)cc(-c2cc3ccccc3nc2Cl)[nH]1", "growth": "-29.4% (active)"}, {"smiles": "C/C(=N\\NC(N)=S)c1ccc(Nc2nc(SC(C)C)nc(-c3ccccc3)c2C#N)cc1", "growth": "72.3% (inactive)"}, {"smiles": "COc1ccc(/C=C/C(=O)c2ccc(N3CCN(C)CC3)cc2)c(C(F)(F)F)c1", "growth": "0.333% (active)"}, {"smiles": "Nc1n[nH]c2cccc(C#Cc3cccc(NC(=O)Nc4cc(C(F)(F)F)cc(C(F)(F)F)c4)c3)c12", "growth": "-16.3% (active)"}, {"smiles": "O=C(Nc1ccc(Cl)c([N+](=O)[O-])c1)Nc1ccc(Cl)c([N+](=O)[O-])c1", "growth": "-20.5% (active)"}, {"smiles": "O=C(Nc1nc2ccc([N+](=O)[O-])cc2s1)Nc1cc(Cl)ccc1I", "growth": "-40.9% (active)"}, {"smiles": "O=C1CCC(N2Cc3cc(NC(=O)COc4ccccc4)ccc3C2=O)C(=O)N1", "note": "(stereo not given)", "growth": "65% (inactive)"}, {"smiles": "O=C(c1ccc(-n2c(=O)[nH]c3ccccc3c2=O)cc1)N1CCOCC1", "growth": "120% (inactive)"}, {"smiles": "CN1CCc2c(sc3ncnc(N/N=C/c4cn(-c5ccccc5)nc4-c4ccc(Cl)cc4)c23)C1", "growth": "23.7% (inactive)"}, {"smiles": "C=CC(=O)Nc1ccc(C(=O)/C=C/c2ccc(N(C)CCF)cc2)c(O)c1", "growth": "3.47% (active)"}]}, {"test_system": "OVCAR-8 ovarian", "assay": "NCI-60 one-dose screen, 48 h (100 = growth as untreated, 0 = no growth, -100 = all killed)", "settings": "10 µM", "values": [{"smiles": "Cc1ccc(F)cc1N/C=c1\\s/c(=C(\\C#N)C(=O)Nc2ccccc2)n(-c2ccccc2)c1=O", "growth": "53.9% (inactive)"}, {"smiles": "COc1ccc([C@H]2C(C(=O)c3ccc(Cl)cc3)C3(N[C@@H]2c2ccccc2)C(=O)Nc2ccc(Cl)cc23)cc1", "note": "(stereo not given in full)", "growth": "15.3% (inactive)"}, {"smiles": "O=C1Nc2cc(-c3ccc(NC(=O)c4cccc([N+](=O)[O-])c4)cc3)ccc2/C1=C/c1ccc[nH]1", "growth": "90.4% (inactive)"}, {"smiles": "CCCn1c(=O)c2[nH]c(-c3ccc(OCc4nc5ccc(F)cc5[nH]4)cc3)nc2n(CCC)c1=O", "growth": "-41.3% (active)"}, {"smiles": "CCCS(=O)(=O)c1oc(-c2ccc(F)cc2)nc1S(=O)(=O)c1ccc(F)cc1", "growth": "-69.3% (active)"}, {"smiles": "O=C(CSc1nnc(-c2c[nH]c3ccccc23)n1-c1ccccc1)Nc1ccc(C(=O)/C=C/c2ccc(Br)cc2)cc1", "growth": "95.6% (inactive)"}, {"smiles": "CCOC(=O)C1=C(N)N(c2ccc(Cl)cc2)C2=C(C(=O)CC(C)(C)C2)C1c1ccc(N2CCOCC2)cc1", "note": "(stereo not given)", "growth": "100% (inactive)"}, {"smiles": "COc1ccc2[nH]cc(/C=N/Nc3ccc(Br)cn3)c2c1", "growth": "34% (inactive)"}, {"smiles": "O/N=C(\\CSc1nnc(-c2c[nH]c3ccccc23)n1-c1ccccc1)c1ccc(Cl)cc1", "growth": "6.37% (active)"}, {"smiles": "COc1ccc2[nH]c(O)c(N=NC(=O)COc3ccc(NC(=O)Nc4ccc(Cl)c(Cl)c4)cc3)c2c1", "growth": "-69.2% (active)"}, {"smiles": "C=C1CC[C@H](C(=C)C)[C@H]2C=C(C)C(=O)C3=C(C(=O)[C@@](C)(O)C3)[C@H]12", "growth": "-96.5% (active)"}, {"smiles": "O=S(=O)(Nc1ncccn1)c1ccc(-n2c(-c3ccccc3)nc(-c3ccccc3)c2-c2ccccc2)cc1", "growth": "97.4% (inactive)"}, {"smiles": "COc1cccc(/C=C2\\N=C(C)N(CCc3ccc(S(N)(=O)=O)cc3)C2=O)c1", "growth": "102% (inactive)"}, {"smiles": "CN(C)c1ccc(/C=C/C(=O)c2ccc(NC(=O)CN3C(=O)NC(C)(c4ccccc4)C3=O)cc2)cc1", "note": "(stereo not given)", "growth": "67.1% (inactive)"}, {"smiles": "O=C(O)CCCCCCCCCCN1C(=O)/C(=C/c2cnc(-c3ccccc3)s2)SC1=S", "growth": "61.4% (inactive)"}, {"smiles": "COc1ccc(-c2ccc(/C=N/NC(=O)c3[nH]c4ccc(Br)cc4c3-c3ccccc3)s2)cc1", "growth": "51.9% (inactive)"}, {"smiles": "O=C1N/C(=N\\c2nccs2)S/C1=C\\c1cccs1", "growth": "31.3% (inactive)"}, {"smiles": "O=C(CNc1nc(-c2ccccc2)cs1)Nc1ccccc1", "growth": "10% (inactive)"}, {"smiles": "COc1cc2c3c(n(CCCNC(C)C)c(=O)c2cc1OC)-c1nc2c(cc1C3=O)OCO2", "growth": "-58% (active)"}, {"smiles": "Cc1cccc(-c2nc(Nc3ccccc3C(=O)O)c3ccccc3n2)c1", "growth": "60.3% (inactive)"}, {"smiles": "Oc1ccc(/C=C2\\CCCc3cc4ccc(O)cc4[o+]c32)c(O)c1", "growth": "-56.9% (active)"}, {"smiles": "N#Cc1ccc(-c2nn(-c3ccc(C(=O)O)cc3)cc2CNc2ccc(Cl)cc2)cc1", "growth": "74.4% (inactive)"}, {"smiles": "Cc1ccc(NC(=O)c2ccc(-n3c(=O)[nH]c4ccccc4c3=O)cc2)cc1", "growth": "52.9% (inactive)"}, {"smiles": "Nc1nc(Nc2ccc(Cl)cc2)n(Cc2cccc(Br)c2)n1", "growth": "2.52% (active)"}, {"smiles": "O=C(CN1CCN(c2ncnc3c2cnn3-c2ccccc2)CC1)Nc1nncs1", "growth": "-21.4% (active)"}, {"smiles": "O=c1c2ccccc2nc(COc2ccccc2)n1/N=C/c1ccc(N2CCOCC2)cc1", "growth": "33.1% (inactive)"}, {"smiles": "Cn1c(O)c(N=Nc2nc(-c3cc4ccccc4oc3=O)cs2)c2cc(Br)ccc21", "growth": "79.2% (inactive)"}, {"smiles": "O=c1nc(-c2ccccc2)cc(-c2cc3ccccc3nc2Cl)[nH]1", "growth": "-68.1% (active)"}, {"smiles": "C/C(=N\\NC(N)=S)c1ccc(Nc2nc(SC(C)C)nc(-c3ccccc3)c2C#N)cc1", "growth": "30.5% (inactive)"}, {"smiles": "COc1ccc(/C=C/C(=O)c2ccc(N3CCN(C)CC3)cc2)c(C(F)(F)F)c1", "growth": "49.6% (inactive)"}, {"smiles": "Nc1n[nH]c2cccc(C#Cc3cccc(NC(=O)Nc4cc(C(F)(F)F)cc(C(F)(F)F)c4)c3)c12", "growth": "-5.59% (active)"}, {"smiles": "O=C(Nc1ccc(Cl)c([N+](=O)[O-])c1)Nc1ccc(Cl)c([N+](=O)[O-])c1", "growth": "20.7% (inactive)"}, {"smiles": "O=C(Nc1nc2ccc([N+](=O)[O-])cc2s1)Nc1cc(Cl)ccc1I", "growth": "-13.6% (active)"}, {"smiles": "O=C1CCC(N2Cc3cc(NC(=O)COc4ccccc4)ccc3C2=O)C(=O)N1", "note": "(stereo not given)", "growth": "47.8% (inactive)"}, {"smiles": "O=C(c1ccc(-n2c(=O)[nH]c3ccccc3c2=O)cc1)N1CCOCC1", "growth": "108% (inactive)"}, {"smiles": "CN1CCc2c(sc3ncnc(N/N=C/c4cn(-c5ccccc5)nc4-c4ccc(Cl)cc4)c23)C1", "growth": "-26.1% (active)"}, {"smiles": "C=CC(=O)Nc1ccc(C(=O)/C=C/c2ccc(N(C)CCF)cc2)c(O)c1", "growth": "-45.8% (active)"}]}]}
